# Pf Dd2 inh: blocks growth of Plasmodium falciparum Dd2 parasites. P. falciparum Dd2 growth, SYBR Green, 72 h; hits give low values. hit rate 2.3% among 94,000. activity change, % at 10 µM; in the data active = activity change below about -80%; inconclusive = no clear call, values can overlap the other calls
# T cruzi growth-1: inhibitors of T. cruzi proliferation. T. cruzi beta-gal in NIH3T3, GalScreen luminescence, 90 h. inhibition, % at 8.34 µM. hit rate 5.9% among 77,000. AID 624255;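 active = mean inhibition above about 93%, with at least 55% of replicates each passing it, limit read from the data, passing the limit was not always enough; inconclusive = only one of those two conditions holds; inactive = neither condition holds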
# C diff HTS: inhibitors of Clostridium difficile growth | hit rate 0.25% among 86,000 | AID 1259249 | growth activity, negative = inhibition, % at 16 µg/mL (by protocol) | Clostridium difficile clinical isolate growth, OD600, 24 h; hits give low values;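 active = mean growth activity at or below -80% and every replicate also at or below -80%; inconclusive = mean at or below -80% but some replicate above -80%; inactive = mean growth activity above -80%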
# T cruzi growth-2: blocks T. cruzi growth in NIH3T3 host cells. hit rate 72% among 5,600. T. cruzi beta-gal in NIH3T3, GalScreen luminescence, 90 h. inhibition, % at 8.35 µM. shares compounds with T cruzi growth-1. AID 651739;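 active = mean replicate inhibition above about 95% and at least 55% of replicates individually reaching it, limit read from the data; inconclusive = only one of the two criteria is met; inactive = neither criterion is met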
# T cruzi growth-3: inhibitors of T. cruzi proliferation; inhibition, % at 2.09 µM; T. cruzi beta-gal in NIH3T3, GalScreen luminescence, 90 h; hit rate 21% among 5,600; shares compounds with T cruzi growth-1;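 active = mean inhibition above about 95%, with at least 55% of replicates also reaching it, limit read from the data; inconclusive = meets just one of the two conditions; inactive = meets neither condition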
# NIH3T3 tox: NIH/3T3 (mouse) viability loss; shares compounds with T cruzi growth-1; NIH/3T3 viability, CellTiter-Glo ATP luminescence, 90 h; cytotoxicity (signal decrease), % at 8.35 µM; hit rate 14% among 5,600; AID 651742;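 active = mean signal decrease across replicates above about 35% based on untreated-well scatter, with enough replicates individually passing, limit read from the data; inconclusive = no rule stated though some were filed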
# NIH3T3 tox 2: cytotoxicity in mouse NIH/3T3 fibroblasts. shares compounds with T cruzi growth-1. NIH/3T3 viability, CellTiter-Glo ATP luminescence, 90 h. inhibition, % at 24.9 µM. hit rate 56% among 5,600;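 active = mean loss of cell viability signal at or above a set limit, and enough replicates individually reaching it; inconclusive = meets only the mean limit or only the replicate share; inactive = meets neither condition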
# Hits are given with their value; – = inactive; ? = inconclusive; · = no result given. In the library only some 6.7% were active in any assay of this set; here they are far more common.
SMILES,Pf Dd2 inh,T cruzi growth-1,C diff HTS,T cruzi growth-2,T cruzi growth-3,NIH3T3 tox,NIH3T3 tox 2
C[C@H]1CN([C@@H](C)CO)C(=O)c2cc(NC(=O)C3CC3)ccc2O[C@@H]1CN(C)C(=O)Nc1ccc(F)cc1,–,–,–,·,·,·,·
C[C@H]1CCCCO[C@H](CN(C)C(=O)Nc2ccc(C(F)(F)F)cc2)[C@@H](C)CN([C@@H](C)CO)C(=O)c2cc(NC(=O)Nc3ccc4c(c3)OCO4)ccc2O1,-85,107,–,102,110,–,–
C[C@H]1CCCCO[C@H](CN(C)S(=O)(=O)c2ccccc2)[C@@H](C)CN([C@@H](C)CO)C(=O)c2cc(NS(=O)(=O)c3ccc(F)cc3)ccc2O1,–,97.0,–,109.9,–,–,–
CC(C)(C)[S@](=O)N1Cc2cc(C(=O)N3CCCCC3)nc(-c3cccc(-c4ccc(C#N)cc4)c3)c2[C@@H]1CCO,–,101,·,107,–,–,–
Cc1noc(C)c1NC(=O)N1C[C@@H](O)COC[C@H]2O[C@@H](CC(=O)NCC3CC3)CC[C@@H]21,·,?,–,–,–,–,–
C[C@@H]1CN([C@@H](C)CO)C(=O)c2cc(NC(=O)C3CCCCC3)ccc2O[C@@H](C)CCCCO[C@H]1CN(C)C(=O)Nc1ccccc1,–,–,–,·,·,·,·
CC(C)CC#Cc1ccc2c(c1)O[C@H](CN(C)Cc1ccccc1F)[C@H](C)CN([C@@H](C)CO)S2(=O)=O,–,?,·,107,–,–,105
O=C(NC1CCCC1)N1CCCCN2[C@H](CO)[C@H](c3ccc(-c4ccccc4)cc3)[C@H]2C1,–,104.0,–,–,–,–,103.6
C[C@@H]1CN([C@H](C)CO)C(=O)c2cc(Br)cnc2O[C@H]1CN(C)C(=O)C1CCC1,–,–,·,·,·,·,·
CN(C)C(=O)c1ccc(-c2ccc([C@H]3[C@@H](CO)N4CCCCN(C(=O)C5CCC5)C[C@@H]34)cc2)cc1,–,106.0,–,102.0,–,–,–
O=C(Nc1ccc(F)cc1)N1CCCCN2[C@H](C1)[C@@H](c1ccc(-c3ccncc3)cc1)[C@@H]2CO,–,–,–,·,·,·,·
C[C@@H]1CCCCO[C@@H](CN(C)S(=O)(=O)c2cccs2)[C@H](C)CN([C@@H](C)CO)C(=O)c2cc(NC(=O)NC3CCCCC3)ccc2O1,–,–,–,·,·,·,·
C[C@H]1CN([C@@H](C)CO)S(=O)(=O)c2ccc(/C=C/c3ccccc3)cc2O[C@H]1CN(C)Cc1cncnc1,–,103,–,95,–,57,46
CC(C)NC(=O)N1CC[C@@H]2[C@H]1c1cc(-c3ccc(F)cc3)ccc1N(C)[C@@H]2CO,–,108,–,111,–,–,–
Cc1ccc(S(=O)(=O)Nc2ccc3c(c2)C(=O)N([C@@H](C)CO)C[C@@H](C)[C@@H](CN(C)C(=O)Cc2ccccc2)OCCCC[C@H](C)O3)cc1,–,–,·,·,·,·,·
C[C@@H]1CN([C@H](C)CO)C(=O)c2cccc(NC(=O)NC3CCCCC3)c2O[C@@H]1CN(C)CC1CC1,–,–,–,·,·,·,·
C[C@@H]1CCCCO[C@H](CN(C)S(=O)(=O)c2cccs2)[C@H](C)CN([C@@H](C)CO)C(=O)c2cc(NC(=O)CCCN(C)C)ccc2O1,–,–,–,·,·,·,·
CC(C)NC(=O)Nc1ccc2c(c1)C(=O)N([C@H](C)CO)C[C@H](C)[C@@H](CN(C)C(=O)c1ccccc1)OCCCC[C@@H](C)O2,–,–,–,·,·,·,·
CO[C@@H]1CN(C)C(=O)c2ccc(NC(=O)C3CCOCC3)cc2OC[C@@H](C)N(C)C[C@@H]1C,–,–,–,·,·,·,·
Cc1ccc(S(=O)(=O)Nc2ccc3c(c2)C(=O)N([C@H](C)CO)C[C@H](C)[C@@H](CN(C)S(=O)(=O)c2ccccc2)OCCCC[C@H](C)O3)cc1,–,–,–,·,·,·,·
C[C@H]1CN([C@@H](C)CO)C(=O)c2cccc(NC(=O)Nc3ccccc3)c2O[C@H]1CN(C)Cc1ccc(C(=O)Nc2ccccc2N)cc1,–,–,–,·,·,·,·
O=C(Nc1ccc(F)cc1)N[C@@H]1C=C[C@H](CC(=O)N2CCOCC2)O[C@@H]1CO,–,–,·,·,·,·,·
COC(=O)C[C@@H]1CC[C@H]2[C@@H](COc3ccc(NC(=O)c4ccccc4OC)cc3C(=O)N2C)O1,–,–,–,·,·,·,·
N#C[C@@H]1[C@H](c2ccc(C3=CCCCC3)cc2)[C@H](CO)N1C(=O)c1ccccn1,–,101.0,–,100.4,104.6,–,–
COc1cccc(S(=O)(=O)N(C)C[C@@H]2Oc3ncc(C#CCC(C)C)cc3C(=O)N([C@@H](C)CO)C[C@@H]2C)c1,–,–,–,·,·,·,·
SMILES,Pf Dd2 inh,T cruzi growth-1,C diff HTS,T cruzi growth-2,T cruzi growth-3,NIH3T3 tox,NIH3T3 tox 2
C[C@H]1CN([C@@H](C)CO)C(=O)c2cccc(NC(=O)C3CC3)c2O[C@@H]1CN(C)Cc1ccc(C(=O)O)cc1,–,–,–,·,·,·,·
Cc1ccc(S(=O)(=O)Nc2ccc3c(c2)C(=O)N([C@H](C)CO)C[C@H](C)[C@@H](CN(C)S(=O)(=O)c2ccc(Cl)cc2)OCCCC[C@@H](C)O3)cc1,–,108,–,106,–,–,45
CC(C)NC(=O)Nc1cccc2c1O[C@@H](CN(C)C(=O)NC1CCCCC1)[C@@H](C)CN([C@@H](C)CO)C2=O,–,–,–,·,·,·,·
CCCC#Cc1ccc2c(c1)O[C@@H](CN(C)Cc1cncnc1)[C@@H](C)CN([C@@H](C)CO)S2(=O)=O,–,–,–,·,·,·,·
N#C[C@@H]1[C@H](c2ccc(C3=CCCC3)cc2)[C@@H](CO)N1C(=O)NC1CCCCC1,–,·,–,·,·,·,·
COc1ccc(CN(C)C[C@H]2OCCCC[C@@H](C)Oc3ccc(NC(=O)C4CCCCC4)cc3C(=O)N([C@@H](C)CO)C[C@H]2C)cc1,–,105.4,·,–,–,–,76.2
C[C@H](CO)N1C[C@H](C)[C@@H](CN(C)C(=O)Nc2ccccc2)OCCCC[C@H](C)Oc2ccc(NC(=O)Nc3ccccc3)cc2C1=O,–,101.9,–,106.6,–,–,–
CN(C)C(=O)C[C@@H]1C[C@@H]2c3cc(NC(=O)Nc4ccccc4F)ccc3O[C@@H]2[C@H](CO)O1,–,–,–,·,·,·,·
C[C@H]1CN([C@@H](C)CO)C(=O)Cc2cc(NS(=O)(=O)c3ccc(Cl)cc3)ccc2O[C@@H]1CN(C)Cc1ccc(-c2ccccc2)cc1,–,99,·,105,–,–,107
CC(C)C#Cc1ccc2c(c1)O[C@@H](CN(C)C(=O)C1CCCCC1)[C@H](C)CN([C@H](C)CO)S2(=O)=O,-83,104,–,103,–,?,105

# High-throughput results as filed in PubChem.
